Screening data as filed in PubChem.
Dicer processing: inhibitors of human Dicer processing of pre-microRNA. Q9UPY3. hit rate 6% among 47,000. z-score at 25 µM. cat-ELCCA pre-miR-21 Dicer processing, chemiluminescence; stronger effect = higher value; in the data active = z-score above about 3, passing the limit was not always enough;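 also: plate controls were vehicle for no effect and no enzyme for full effect; higher signal means more uncleaved substrate so more Dicer inhibition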
Numbers without * were called inactive. The entries come from a sample that favours hits as a whole.

SMILES	Dicer processing
O=C(Nc1cc(Cl)cc(Cl)c1)Nc1csc(Cc2c(Cl)cccc2Cl)n1	0.08
COc1nc(NCC(C)C)nc(Oc2ccc(=O)n(C)n2)n1	-0.95
O=C1OC(Nc2cccc(Cl)c2)c2ccccc21 (configuration not stated)	-0.82
Cc1cc(C)c(C#N)c(OC(=O)c2c(F)cccc2F)n1	71*
CCCSc1sc(C(=O)OCC)c2c1C(=O)CCC2	-0.61
Cc1nc2ccccn2c1-c1ccnc(SCC(=O)c2cccc(C(F)(F)F)c2)n1	-2.1
CCNc1nc(SCc2ccc(Cl)cc2)nc2sc3c(c12)CCN(C)C3	-2
COc1cc(/C=N/n2cnc3c(sc(=S)n3C)c2=O)ccc1O	-1.7
COCCN1C(=O)C(=O)/C(=C(\O)c2ccc(F)cc2)C12C(=O)N(C)c1ccccc12 (configuration not stated)	-3.4
CC(C)NC(=O)C1c2ccccc2Oc2ccccc21	2.8
Cc1ccc(-c2cnc(NCc3ccc(F)cc3F)n2C)cc1	1.2
COCCOC(=O)c1c(C)oc2ccc(OCc3ccc(F)cc3)cc12	0.37
COc1ccc(C2=NN(C(=O)CCC(=O)O)C(c3ccc(Cl)cc3)C2)cc1OC (configuration not stated)	5.1
N#CC1=C(N)Oc2c(ccc3ccccc23)C1c1ccc(Cl)cc1 (configuration not stated)	0.62
CC(=O)Oc1ccc(C2C(C(=O)OC(C)C)=C(C)NC3=C2C(=O)CC(c2cccs2)C3)cc1 (configuration not stated)	2
Cn1nc(-c2ccccc2)cc1NC(=O)CN1C(=O)c2ccccc2S1(=O)=O	-0.56
C=CCOC(=O)c1sc(N2C(=O)c3oc4ccccc4c(=O)c3C2c2cccnc2)nc1C (configuration not stated)	-0.71
ON(Cc1ccc(Cl)cc1)Cc1ccc(Cl)cc1	3*
COc1ccc(NC(=O)Cn2cnc([N+](=O)[O-])n2)c(OC)c1	-0.56
Nc1ccc(Cl)c(-c2nc3cc(Cl)ccc3o2)c1	1.8
Nc1ccccc1Sc1cc(Sc2ccccc2N)c([N+](=O)[O-])cc1Cl	-0.83
CCOC(=O)c1c(S(=O)(=O)N2CCSC2C(=O)OC)c(-c2ccccc2)n(-c2ccccc2)c1C (configuration not stated)	1.5
c1ccc(-n2cnc3cc(NCc4ccco4)ccc32)cc1	4.7*
C=CCn1c(=S)sc2c(Sc3nc4ccccc4[nH]3)ncnc21	-1.7
Cc1ccc(-c2n[nH]c(=O)c3ccccc23)cc1S(N)(=O)=O	-0.34
SMILES	Dicer processing
N#Cc1ccc(Sc2cccs2)c([N+](=O)[O-])c1	-1
O=C1CCC(=O)N1c1ccc(-c2nc3ccccc3c(=O)o2)cc1	-0.98
O=C(CSc1nccc(C(F)(F)F)n1)c1cccnc1	-1
O=C(O)CNc1ncnc2ccccc12	3.6*
O=C1CC(Nc2ccccc2)C=C1Nc1ccccc1 (configuration not stated)	-0.09
N#Cc1c(-c2cccnc2)[nH]c(=S)[nH]c1=O	-0.38
CCN(C(=S)Nc1ccc(C)cc1)c1ccccc1	1.6
FC(F)(F)c1cc(-c2ccc(Br)cc2)nc2ncnn12	-0.18
CCNC(=O)NNc1c(Cl)cccc1Cl	-0.28
CN(C)c1ccc(/C=N/NC(=O)N/N=C/c2ccc(N(C)C)cc2Cl)c(Cl)c1	-0.21
Cn1c(OCc2ccc3c(c2)OCO3)nc2c1c(=O)n(Cc1ccc(F)cc1)c(=O)n2C	-1.1
O=c1oc(-c2cccs2)nc2sc3c(c12)CCCCC3	0.26
CCCOC(=O)C1=C(C)NC2=C(C(=O)CCC2)C1c1ccc(O)c(OCC)c1 (configuration not stated)	-0.72
NC(=O)C1CCN(C(=S)NC2CC3C=CC2C3)CC1 (configuration not stated)	-0.16
CCN(CC)c1ccc(NC(=O)c2cnn3c(C(F)F)cc(C)nc23)cc1	0.47
COC(=O)Cc1nc(NC(=O)C2CCC2C(=O)O)sc1C (configuration not stated)	3.3*
Cc1cc(OC(=O)c2c(-c3ccccc3)noc2C)n(-c2ccccc2)n1	-2.2
Cn1c(CSc2cc(C(F)(F)F)nc3ccccc23)nnc1SCc1ccccc1	-1.7
COc1ccc(C2CC(=O)C3=C(C2)Nc2ccccc2NC3c2cccc(Br)c2)cc1 (configuration not stated)	2
CC(=O)OC1CC2C(=C3CCC(O)CC31C)CCC1(C)C(C(C)CCCC(C)C)CCC21 (configuration not stated)	0.56
NC(=O)C1CCN(C(=O)/C=C/C(=O)O)CC1	0.65
CC(C)n1c(Oc2ccc(F)cc2)nc2c1c(=O)n(C)c(=O)n2C	0.6
O=c1oc2c(Cl)cc(NS(=O)(=O)c3ccc(F)cc3)cc2s1	9.7*
COc1ccc(O)c(C2=NN3C(C2)c2ccccc2OC3c2ccccc2)c1 (configuration not stated)	8.3*
COC(=O)c1cc(-c2cc(OC)ccc2OC)no1	0.69
SMILES	Dicer processing
COc1cc(C2Nc3cccc4cccc(c34)N2)ccc1O	3.6*
CCc1ccnc(NC(=O)NS(=O)(=O)c2ccc(C)cc2)c1	5.1*
O=C(Nc1ccc(OC(F)(F)F)cc1Br)c1ccc(Cl)cc1	0.16
CCCCCCNC(=O)NC(Cc1ccccc1)C(=O)OCC (configuration not stated)	-0.79
CCOc1nc2c(c(-c3ccc(F)cc3)c1C#N)Cc1ccccc1-2	0.45
CN1Cc2sccc2C(c2ccc(O)c(O)c2)C1 (configuration not stated)	4.8*
CCCCc1c(C)nc2ccccc2c1SCCC(=O)O	3.7*
CCOC(=O)c1ccc(N/N=C/c2ccccc2O)cc1	-1.8
COc1ccc(NS(=O)(=O)c2ccc(N)cc2)cc1	0.5
Cc1cc(C)c(S(=O)(=O)Nc2ccc3c4c(cc(=O)n3C)-c3ccccc3C(=O)c24)cc1C	0.7
FC(F)(F)c1cccc(NC(=S)N2CCCc3ccccc32)c1	-0.12
Cn1c(=O)c2c(nc(NCc3ccco3)n2Cc2ccccc2F)n(C)c1=O	2
CC(=O)OCC1=C(C(=O)O)N2C(=O)[C@@H](NC(=O)Cc3cccs3)[C@H]2SC1	2.6
CC(C)(C)c1ccc(Oc2c(C(F)(F)F)oc3c(CN4CCOCC4)c(O)ccc3c2=O)cc1	-0.31
Cc1cc2n(n1)C(c1sccc1C)Nc1ccccc1-2 (configuration not stated)	1.2
O=S(=O)(c1ccccc1)c1ccc(S(=O)(=O)N2CCCC2)s1	-0.58
CC(C)=NNC(=S)Nc1ccc(C)cc1C	1.2
Brc1cc2c(cc1Cn1c(-c3cncs3)nc3ccccc31)OCO2	4.3*
CC1=C(C(=O)OCC2CCCO2)C(c2ccc3c(c2)OCO3)C2=C(CC(C)(C)CC2=O)N1 (configuration not stated)	1.4
O=C1CC(Cc2ccc(Cl)cc2)C(=O)N1Cc1ccccc1 (configuration not stated)	3.3*
COC(=O)c1ccc(S(=O)(=O)NNC(=O)c2ccc(Cl)cc2)n1C	0.81
Cc1ccc(-c2nc3cc(NC(=O)c4ccc([N+](=O)[O-])o4)ccc3o2)cc1Br	1.9
CCCCCCn1cnc2c1c(=O)[nH]c(=O)n2C	2.2
CCC(=O)Oc1ccc(C2C3=C(Nc4c2c(=O)n(C)c(=O)n4C)c2ccccc2C3=O)cc1 (configuration not stated)	-0.12
CCOC(=O)[C@H](CCCN=C(N)N)NC(=O)c1ccccc1	4.8*
SMILES	Dicer processing
CN1CCN(c2nc3c(c(=O)n(C)c(=O)n3C)n2Cc2c(F)cccc2Cl)CC1	0.87
CC(C)(CO)NC(=S)Nc1cccc(F)c1	-0.02
COc1cccc(-c2cnc(NCc3cc(Br)ccc3F)n2C)c1	53
COc1ccc(Cc2nc(-c3ccc(C)cc3)no2)cc1OC	1.1
CC1CCc2c(sc3nnn(CC(=O)OC(C)C)c(=O)c23)C1 (configuration not stated)	1.4
COc1ccc(C2CC(=O)C3=C(C2)Nc2ccccc2NC3c2ccc(SC)cc2)cc1OC (configuration not stated)	5.2*
